From PubChem
Compounds with a hit are over-represented: about 2.4% of the library has one in this group of screens.
HepG2 viability = qHTS for Inhibitors of TGF-b: Cytotox Counterscreen | HepG2 CAGA-GFP viability, ATP luminescence, 18 h | Potency, µM (series often up to 46.1 µM), without a hit: top-dose activity change, negative = cytotoxicity, hits mostly cytotoxic | 410,000 tested, 0.76% active
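HepG2 CAGA-GFP cells (1000/well, DMEM with 1% FBS) received compound, then TGF-beta at 500 pg/mL final, and were incubated 18 hours at 37 degrees C. Viability was read by CellTiter-Glo luminescence. Media-only wells were set as complete cell-killing and DMSO as no toxicity.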
TGFb inhibitor = qHTS for Inhibitors of TGF-b | HepG2 CAGA-GFP TGF-b/SMAD3 reporter, GFP fluorescence, 18 h; TGF-beta stimulated, 500 pg/mL final | 410,000 tested, 1.2% active | Potency, µM (highest dose often 46.1 µM), without a hit: top-dose activity, negative = inhibition, most hits filed as inhibitors; note: % is set by controls: 0 for no effect and ±100 for the full control effect; nearly all actives have a fitted effect of over 65% in size
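Inhibition was scored as loss of TGF-beta-induced (500 pg/mL final, 18 hours, 37 degrees C) GFP in HEPG2 cells carrying a CAGA-GFP reporter, in DMEM with 1% FBS. Well GFP was summed per cell; Activity was normalised to unstimulated and stimulated DMSO wells, then concentration-response fitting.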
S2 tox = Viability Counterscreen for Primary qHTS for Inhibitors of ATXN expression | S2 cells (HEK-293 line with an ATXN2-luciferase reporter) viability, CellTiter-Fluor protease fluorescence, 24 h | Potency, µM (highest dose often 56.7 µM), usual class: cytotoxic | 400,000 tested, 0.49% active; note: nearly all actives have a fitted effect of over 40% in size
Apoferritin bind = qHTS Assay for Identification of Novel General Anesthetics; Ferritin light chain (Equus caballus), P02791; apoferritin/1-aminoanthracene competitive binding, fluorescence; Potency, µM (highest dose often 77.5 µM), for the others: top-dose activity change, negative = displacement, usual class: inhibitors; 350,000 tested, 0.074% active; AID 485281, 2010; note: % is set by controls: 0 for no effect and ±100 for the full control effect; nearly all actives have a fitted effect of over 20% in size
Target sequence (P02791 2-175 limits assumed): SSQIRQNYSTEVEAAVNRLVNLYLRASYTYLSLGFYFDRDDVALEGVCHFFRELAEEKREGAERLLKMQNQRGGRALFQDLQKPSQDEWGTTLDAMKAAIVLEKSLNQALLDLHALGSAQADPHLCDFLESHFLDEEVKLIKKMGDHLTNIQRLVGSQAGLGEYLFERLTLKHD
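Horse-spleen apoferritin (10 uM) in 50% saturated 1-aminoanthracene in PBS was incubated 10 min at room temperature with compound. Fluorescence (ex 380, em 535 nm) was normalized to free and bound 1-AMA, with concentration-response fitted by a four-parameter Hill equation.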
ATXN2 expr inh = Primary qHTS for Inhibitors of ATXN expression | 360,000 tested, 0.72% active | Potency, µM (top dose mostly 57 µM), for inactives: at the top dose activity change, negative = inhibition, usual class: inhibitors | AID 1745845, 2022 | HEK-293 ATXN2-luciferase reporter, luminescence, 24 h; note: % is set by controls: 0 for no effect and ±100 for the full control effect; nearly all actives have a fitted effect of over 55% in size
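qHTS (up to 57 uM final) was run with 24 h compound exposure of reporter cells at 37 °C. Each well was multiplexed: SteadyGlo luminescence measured ATXN2-luciferase expression after a fluorogenic Gly-Phe-AFC viability readout (25 uM final).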
* hit, by the source's call; i = inactive; u = inconclusive; x = not tested or not shown; ! = not confirmed by another sample; [ ] = dose if it differs, or a comment. Calls come from the whole dose curve; as a rule, active = well fitted curve in the direction sought with a large enough effect; inconclusive = small, poorly fitted or top-dose-only effect, or another doubt; inactive = no such curve, though single readings can be large; an effect the other way counts as inactive or inconclusive. Potency is the fitted concentration of half-maximal effect.

SMILES | HepG2 viability | TGFb inhibitor | S2 tox | Apoferritin bind | ATXN2 expr inh
COc1cccc(-n2c(SCC(=O)Nc3cccc(Cl)c3)nc3c(oc4ccccc43)c2=O)c1 | 1% | u | u | -16% | 11%
COc1ccc(CNC(=O)CCNS(=O)(=O)c2cc(Br)cnc2N)cc1 | 2% | 10% | i | -12% | 3%
C=C1C2(C(=O)Nc3nccs3)CCC(C2)C1(C)C (stereo not drawn) | -33% | -18% | i | 7.9µM* | 7%
Cc1ccc(-n2ncc(C(=O)NCCN3CCCC3)c2C2CCN(C(=O)OC(C)(C)C)CC2)cc1 | -45% | 0% | x | -6% | x
O=C(Nc1ccncc1)c1c(Cl)cccc1Cl | -63% | u | i | -1% | 45%
COc1cccc(-c2cnc3c(NC=O)cc(-c4cc(C)c(O)c(C)c4)cn23)c1 | -20% | 16% | u | x | u
Cc1ccc(C(C)(C)C)cc1S(=O)(=O)Nc1cccc(C(=O)N2CCN(c3ccccn3)CC2)c1 | -31% | 28µM* | i | x | 8%
CCOc1ccc(NC(=O)c2ccc(NC(=S)NC3CC3)cc2)cc1 | 2% | -13% | i | -3% | -31%[11.3 µM]
Oc1ccc2ccccc2c1-c1sc(Nc2ccccc2)n[n+]1-c1ccc(F)cc1 | -29% | 78% | i | -20% | -11%
COc1ccc(/C=C\C(=O)NCC(=O)N/N=C/c2ccc(O)cc2O)cc1 | -3% | -7% | u | -18% | x
CCc1cccc(OCC(=O)Nc2cc(S(=O)(=O)N3CCOCC3)ccc2N2CCCC2)c1 | -3% | -7% | i | -7% | -3%
CCOC(=O)c1c(CC(C)C)csc1NC(=O)C(C)C | -38% | -13% | i | -3% | -9%
Cc1cccc(C(O)c2ncc(-c3ccc(Cl)cc3)[nH]2)c1C (stereo not drawn) | -39% | u | 22µM* | x | -32%
Cc1ccc(S(=O)(=O)NCCc2csc(-c3ccc(Cl)cc3)n2)cc1 | -36% | 11µM* | i | 1% | u
O=c1[nH]c2ccc(Br)cc2o1 | 9% | 21% | i | x | 6%
Cc1cc(Nc2cc(NC(=O)c3c(Cl)cccc3Cl)ccn2)nc(N)n1 | x | x | x | x | 7.7µM*
O=C(NCc1ccccn1)c1cnn(-c2ncc3c(n2)-c2ccccc2CC3)c1C1CC1 | x | x | i | x | x
Cc1cc(C)n(CCC(=O)N/N=C/c2ccc(O)cc2)n1 | -3% | 1% | i | 3% | -24%
COC(=O)c1ccc(NC(=O)c2cn(-c3ccccc3)nc2-c2ccncc2)cc1 | 7.1µM* | 8% | i | -9% | 5%
O=C(NCc1cccc(Cl)c1)c1ccc(S(=O)(=O)Nc2cccc(C(F)(F)F)c2)cc1 | 10µM* | u | i | -23% | -6%
Cc1ccc(N/C(N)=N/c2nc(C)cc(N3CCCCC3)n2)c(C)c1 | -22% | u | u | -12% | 22µM*
CC1=C(C(=O)OCc2ccccc2)N2C(=O)[C@@H](NC(=O)OCc3ccccc3)[C@H]2SC1 | 3% | -20% | x | x | x
O=C(NCc1ccc(F)cc1)c1cc(C2CCCCN2C(=O)OCCF)on1 (stereo not drawn) | 2% | 10% | i | x | 0%
COc1cccc(-c2nc(CS(=O)CC(=O)N3CCN(c4cccc(C(F)(F)F)c4)CC3)c(C)o2)c1 (stereo not drawn) | -38% | 16µM* | x | -20% | x
CCN(CC)CCCNC(=O)c1ccc2c(Cl)c3c(nc2c1)CCCC3 | 1.6µM*! | 13µM* | 20µM*! | u | 28µM*
SMILES | HepG2 viability | TGFb inhibitor | S2 tox | Apoferritin bind | ATXN2 expr inh
COc1cc([C@@H]2c3cc4c(cc3[C@@H](OC3OC5COC(C)OC5C(O)C3O)[C@H]3COC(=O)[C@H]23)OCO4)cc(OC)c1O (stereo partly drawn) | x | x | x | -1% | x
CCCn1nc(C(=O)Nc2cc(OCC)c(N3CCOCC3)cc2OCC)c2ccccc2c1=O | -17% | -1% | i | x | -11%
Cc1oc(-c2cccc(Cl)c2)nc1CS(=O)(=O)CC(=O)NC(C)CCc1ccccc1 (stereo not drawn) | -34% | 10µM* | u | u | u
O=C(Nc1ccccc1)C1=C[C@H](c2ccc(C(F)(F)F)cc2)C[C@H](OCc2ccc(CO)cc2)O1 | -32% | 13µM* | u | -11% | u
C#CCOCCOCCOCCNc1nc(N2CCN(C(=O)CCCCCCCCCCNC(=O)[C@H](CCCCN)n3cc(CCCC(=O)O)nn3)CC2)nc(N2CCN(C(=O)CCCCCCCCCCNC(=O)[C@@H]([C@H](C)O)n3cc(C)nn3)CC2)n1 | -3% | 11µM* | i | x | 3%
COC(c1ccccc1)(c1ccccc1)[C@H](Oc1nc(C)cc(C)n1)C(=O)O | x | x | i | x | -8%
COc1ccccc1-c1cnc(C(O)c2ccccc2)[nH]1 (stereo not drawn) | -22% | 0% | i | x | 0%
O=C(Nc1c(Cl)cc([N+](=O)[O-])cc1Cl)c1cc(Cl)ccc1O | -63% | 1.3µM* | x | x | x
CC1=C(C(=O)OC2CCCCCCC2)C(c2cc3c(cc2Br)OCO3)CC(=O)N1 (stereo not drawn) | 16µM* | u | i | -17% | u
c1cnc2c(c1)ccc1cccnc12 | -12% | u | u | -5% | 5.6µM*!
CCN(C(=O)c1cccs1)c1nc(-c2ccc(OC)cc2)cs1 | -7% | 6% | i | -8% | 36%
O=C(OCC1(COC(=O)c2cccnc2)CCCC(COC(=O)c2cccnc2)(COC(=O)c2cccnc2)C1O)c1cccnc1 | x | x | i | x | -1%
OCC1(Cc2ccccc2)CCN(Cc2cnc(-c3cccc4ccccc34)nc2)CC1 | -18% | -9% | i | -24% | -2%
Cc1ccc(OCC(=O)Nc2cc(-c3nc4ccccc4[nH]3)ccc2C)c(C)c1 | -4% | -5% | i | -15% | -4%
Cc1ccc(-n2[nH]c(C)c(/C=N/NC(=O)c3ccc([N+](=O)[O-])cc3)c2=O)c(C)c1 | x | x | x | -6% | x
CC(=O)C(C(C)=O)c1c(Cl)c(O)c(O)c2c(C(=O)c3ccccc3)coc12 | -39% | u | u | u | 25µM*
